# Reference: PubChem BioAssay (Tox21)
# Values without a mark were called inactive. Records with an inconclusive call do not appear. Entries that show only a call come without a potency. The source made the active and inactive calls. Unless noted, calls come from the whole dose curve.
# Legend:
# [1] = Nuclear factor erythroid 2-related factor 2/antioxidant responsive element (Nrf2/ARE) small molecule agonists: qHTS cell viability counter screen in human keratinocytes (AID 1919968; active = well fitted curve in the direction sought with a large enough effect in the repeat runs; an effect the other way counts as inactive or inconclusive; note: nearly all actives have a fitted effect of over 55% in size; note: potency is the fitted concentration of half-maximal effect)
# Procedure, shortened: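 Cytotoxicity was multiplexed with the Nrf2/ARE luciferase assay in the same wells. Stably transfected HaCaT keratinocytes were treated with test compounds for 23 h at 37 C. Cell viability was then measured by CellTiter-Fluor fluorescence.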
# [2] = Nuclear factor erythroid 2-related factor 2/antioxidant responsive element (Nrf2/ARE) small molecule agonists: luciferase reporter gene qHTS assay in human keratinocytes (AID 1919969); note: nearly all actives have a fitted effect of over 35% in size; note: potency is the fitted concentration of half-maximal effect
# [3] = target: Gonadotropin-releasing hormone receptor (Homo sapiens) (UniProt P30968); assay: Human gonadotropin-releasing hormone receptor (GnRHR) small molecule agonists, calcium flux assay in GnRHR-HEK293 cells (AID 1920063); note: nearly all actives have a fitted effect of over 35% in size; note: potency is the fitted concentration of half-maximal effect
# Sequence of Gonadotropin-releasing hormone receptor (Homo sapiens) (P30968 whole entry, looked up): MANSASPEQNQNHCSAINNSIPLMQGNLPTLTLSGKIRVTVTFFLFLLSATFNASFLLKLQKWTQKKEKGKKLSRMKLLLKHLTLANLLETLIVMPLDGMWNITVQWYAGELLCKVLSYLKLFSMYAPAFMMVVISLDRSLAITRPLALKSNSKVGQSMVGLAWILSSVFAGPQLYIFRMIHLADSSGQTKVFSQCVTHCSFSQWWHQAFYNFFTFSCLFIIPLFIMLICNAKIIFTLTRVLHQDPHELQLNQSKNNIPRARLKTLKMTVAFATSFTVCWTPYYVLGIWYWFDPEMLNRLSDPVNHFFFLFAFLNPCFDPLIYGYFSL
# Procedure, shortened: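 Agonist activity was measured as intracellular calcium flux in HEK293 cells engineered to stably express human GnRHR. After dye loading for 1 hour at 37 C, compounds in DMSO were added and fluorescence was followed for 3 minutes.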
# [4] = target: KiSS-1 receptor (Homo sapiens) (UniProt Q969F8); assay: Human kisspeptin (KISS1R) small molecule agonists, calcium flux assay in KISS1R-HEK293 cells (AID 1920064; active = well fitted curve in the direction sought with a large enough effect in the repeat runs; an effect the other way counts as inactive or inconclusive)
# Sequence of KiSS-1 receptor (Homo sapiens) (Q969F8 whole entry, looked up): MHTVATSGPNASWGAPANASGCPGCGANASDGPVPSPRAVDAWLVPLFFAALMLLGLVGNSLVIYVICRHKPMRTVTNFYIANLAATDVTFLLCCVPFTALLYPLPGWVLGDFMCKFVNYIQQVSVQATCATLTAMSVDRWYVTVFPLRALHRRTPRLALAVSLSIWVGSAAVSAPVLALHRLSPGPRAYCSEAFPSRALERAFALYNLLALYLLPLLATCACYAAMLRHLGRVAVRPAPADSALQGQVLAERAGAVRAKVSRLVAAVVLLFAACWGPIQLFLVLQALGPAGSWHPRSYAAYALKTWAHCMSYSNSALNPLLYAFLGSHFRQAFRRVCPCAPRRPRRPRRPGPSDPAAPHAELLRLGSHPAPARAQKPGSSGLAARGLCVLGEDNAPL
# Procedure, shortened: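 Agonist activity is monitored as intracellular calcium rise in engineered HEK293 cells carrying human KISS1R. Cells are dye-loaded for 1 h at 37 C before compound addition, and fluorescence is recorded for 3 min.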
# [5] = p53 small molecule agonists, cell-based qHTS assay with human liver microsomes: qHTS cell viability counter screen (AID 1963579); note: nearly all actives have a fitted effect of over 45% in size; note: potency is the fitted concentration of half-maximal effect
# Procedure, shortened: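 Viability of p53RE-bla cells is measured as CellTiter-Glo luminescence following a 16 h, 37 C incubation with compound, liver microsomes from human donors and NADPH.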
# [6] = p53 small molecule agonists, cell-based qHTS assay with rat liver microsomes: qHTS cell viability counter screen (AID 1963580); note: nearly all actives have a fitted effect of over 45% in size; note: potency is the fitted concentration of half-maximal effect
# Procedure, shortened: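 Counter screen for cytotoxicity under metabolic activation: rat liver microsomes and NADPH, 0.5 mg/mL final each, added with compounds to p53RE-bla HCT-116 cells; 16 h at 37 C, then ATP luminescence read.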
# [7] = p53 small molecule agonists, cell-based qHTS assay: qHTS cell viability counter screen (AID 1963581); note: nearly all actives have a fitted effect of over 45% in size; note: potency is the fitted concentration of half-maximal effect
# Procedure, shortened: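 Viability was counter-screened in parallel with the p53 agonist reporter by measuring intracellular ATP luminescence in the same HCT-116 p53RE-bla wells after 16 h compound treatment at 37 C.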
# [8] = p53 small molecule agonists, cell-based qHTS assay (AID 1963582; active = well fitted activation curve with a large enough effect in the signal ratio in the repeat runs, not every such curve was filed as active; the % refers to the signal ratio; note: potency is the fitted concentration of half-maximal effect)
# Procedure, shortened: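 Cells carrying a p53-responsive bla reporter are treated with test compounds for 16 h at 37 C; beta-lactamase activity is then detected with LiveBLAzer B/G FRET substrate after 2 h at room temperature.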
# [9] = target: 5-hydroxytryptamine receptor 2A (Homo sapiens) (UniProt P28223); assay: 5-hydroxytryptamine receptor 2A (HTR2A) small molecule antagonists, cell-based qHTS assay (AID 1963586); note: nearly all actives have a fitted effect of over 45% in size; note: potency is the fitted concentration of half-maximal effect
# Sequence of 5-hydroxytryptamine receptor 2A (Homo sapiens) (P28223 whole entry, looked up): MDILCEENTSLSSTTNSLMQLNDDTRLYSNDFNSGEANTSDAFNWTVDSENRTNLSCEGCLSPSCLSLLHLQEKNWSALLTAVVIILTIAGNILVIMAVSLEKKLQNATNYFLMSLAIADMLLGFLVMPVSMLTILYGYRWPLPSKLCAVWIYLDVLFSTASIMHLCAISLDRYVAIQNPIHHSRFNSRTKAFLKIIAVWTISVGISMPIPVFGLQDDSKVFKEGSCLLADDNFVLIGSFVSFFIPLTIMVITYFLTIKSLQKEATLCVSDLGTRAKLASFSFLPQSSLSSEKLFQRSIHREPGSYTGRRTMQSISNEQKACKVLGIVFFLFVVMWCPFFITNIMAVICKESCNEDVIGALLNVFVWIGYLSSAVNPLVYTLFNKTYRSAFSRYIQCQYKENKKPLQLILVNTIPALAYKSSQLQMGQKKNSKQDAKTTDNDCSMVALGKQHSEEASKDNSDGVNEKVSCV
# Procedure, shortened: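 CHO cells stably expressing human HTR2A were plated for 18 h at 37 C, then loaded with calcium dye for 1 h. Compounds were preincubated 5 min at room temperature before DOI (4 nM solution) was added. Kinetic fluorescence was read for 3 min.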
# [10] = target: Muscarinic acetylcholine receptor M1 (Homo sapiens) (UniProt P11229); assay: Cholinergic receptor muscarinic 1 (CHRM1) small molecule antagonists, cell-based qHTS assay (AID 1963588); note: nearly all actives have a fitted effect of over 40% in size
# Sequence of Muscarinic acetylcholine receptor M1 (Homo sapiens) (P11229 whole entry, looked up): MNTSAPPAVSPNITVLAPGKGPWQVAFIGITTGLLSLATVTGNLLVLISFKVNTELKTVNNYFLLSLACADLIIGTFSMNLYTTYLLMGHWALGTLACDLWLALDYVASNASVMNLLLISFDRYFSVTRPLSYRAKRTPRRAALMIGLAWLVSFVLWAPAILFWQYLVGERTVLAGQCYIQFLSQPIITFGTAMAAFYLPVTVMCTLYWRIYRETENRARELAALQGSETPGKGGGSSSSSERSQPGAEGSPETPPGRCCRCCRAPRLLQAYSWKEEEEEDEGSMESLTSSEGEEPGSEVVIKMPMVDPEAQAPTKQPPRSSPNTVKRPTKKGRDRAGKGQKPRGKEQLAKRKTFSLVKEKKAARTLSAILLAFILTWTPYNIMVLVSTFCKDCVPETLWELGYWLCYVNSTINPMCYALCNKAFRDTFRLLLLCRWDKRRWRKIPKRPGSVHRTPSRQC
# Procedure, shortened: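 Compounds were tested at 15 concentrations in three independent runs. Dye-loaded CHRM1-CHO cells were exposed 5 min at room temperature before stimulation by acetylcholine added at 50nM. Intracellular calcium was read kinetically on FDSS for 3 min.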
# [11] = target: Muscarinic acetylcholine receptor M1 (Homo sapiens) (UniProt P11229); assay: Cholinergic receptor muscarinic 1 (CHRM1) small molecule agonists, cell-based qHTS assay (AID 1963589); note: nearly all actives have a fitted effect of over 35% in size
# Procedure, shortened: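 Cells were plated and incubated 18 h at 37 C/5% CO2, loaded with calcium dye for 1 h at 37 C, then treated with compounds in DMSO. Fluorescence was recorded kinetically at 1 sec intervals.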
# [12] = cAMP Responsive Elements (CRE) small molecule agonists, cell-based qHTS assay (AID 1963590)
# Procedure, shortened: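 Cells carrying a CRE-driven beta-lactamase reporter (HEK 293T) are seeded, incubated overnight (18 h), and treated with test compounds for 3 h at 37 C; reporter activity is then detected with a FRET substrate after 2 h at room temperature.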
# [13] = cAMP Responsive Elements (CRE) small molecule antagonists, cell-based qHTS assay (AID 1963591; active = well fitted inhibition curve with a large enough effect in the signal ratio in the repeat runs, not every such curve was filed as active; the % refers to the signal ratio)
# Procedure, shortened: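 Cells (CRE-bla HEK 293T, DMEM with 10% dialyzed FBS and 25 mM HEPES) are seeded and incubated 18 h. Compounds are added with NKH477 agonist at 0.25 uM final for 3 h, then FRET substrate for 2 h.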
# [14] = target: Beta-2 adrenergic receptor (Homo sapiens) (UniProt P07550); assay: Adrenergic beta2 receptor (ADRB2) small molecule antagonists, cell-based qHTS assay (AID 1963592); note: series mostly up to about 92 µM; nearly all actives have a fitted effect of over 50% in size
# Sequence of Beta-2 adrenergic receptor (Homo sapiens) (P07550 whole entry, looked up): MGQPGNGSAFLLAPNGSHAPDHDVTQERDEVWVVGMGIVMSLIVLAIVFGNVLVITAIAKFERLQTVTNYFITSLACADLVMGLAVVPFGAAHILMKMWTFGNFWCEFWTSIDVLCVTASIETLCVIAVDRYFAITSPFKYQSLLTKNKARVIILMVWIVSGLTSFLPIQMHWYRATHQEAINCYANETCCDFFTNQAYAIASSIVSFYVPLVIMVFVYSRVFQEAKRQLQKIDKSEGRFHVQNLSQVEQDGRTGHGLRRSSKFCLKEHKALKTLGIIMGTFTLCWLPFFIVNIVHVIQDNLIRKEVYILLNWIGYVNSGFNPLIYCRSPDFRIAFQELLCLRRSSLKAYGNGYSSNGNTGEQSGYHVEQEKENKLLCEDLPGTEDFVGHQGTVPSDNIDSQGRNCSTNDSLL
# Procedure, shortened: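 Assay format: CHO-ADRB2 cells, 18-20hr seeding at 37C/5% CO2, then compound plus 1nM isoproterenol agonist mix for 0.5hr RT. Homogeneous time-resolved fluorescence cAMP detection after 1hr, expressed as 665/615 nm ratio.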
# [15] = G protein-coupled receptor (GPCR) small molecule agonists, calcium flux assay: HEK293 wild type cell line counter screen (AID 1920065)
# Procedure, shortened: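 Seed cells, incubate 18 h (37 C, 5% CO2); add calcium dye, 1 h at 37 C; pin-transfer compounds, ATP control or DMSO; read fluorescence 480/540 nm each second for 3 min.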
# [16] = p53 small molecule agonists, cell-based qHTS assay with human liver microsomes (AID 1963577);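 note: p53 response element beta-lactamase reporter cells with liver microsomes plus NADPH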
# Procedure, shortened: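 HLM-supplemented p53RE-bla reporter assay: 16 h compound exposure at 37 C, microsomes and NADPH each 0.5 mg/mL final, read by fluorescence intensity.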
# [17] = target: 5-hydroxytryptamine receptor 2A (Homo sapiens) (UniProt P28223); assay: 5-hydroxytryptamine receptor 2A (HTR2A) small molecule agonists, cell-based qHTS assay (AID 1963587); note: nearly all actives have a fitted effect of over 30% in size; note: potency is the fitted concentration of half-maximal effect
# Procedure, shortened: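 HTR2A-CHO cells, plated 18 h at 37 C/5% CO2, dye-loaded 1 h at 37 C; compounds in DMSO added by pin tool (agonist mode). Intracellular calcium flux read as kinetic fluorescence on FDSS over 2 min at 1 s intervals.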
# [18] = target: D(2) dopamine receptor (Homo sapiens) (UniProt P14416); assay: Dopamine D2 receptor (DRD2) small molecule antagonists, cell-based qHTS assay (AID 1963595; active = well fitted inhibition curve with a large enough effect in the signal ratio in the repeat runs, with a control signal flat; the % refers to the signal ratio)
# Sequence of D(2) dopamine receptor (Homo sapiens) (P14416 whole entry, looked up): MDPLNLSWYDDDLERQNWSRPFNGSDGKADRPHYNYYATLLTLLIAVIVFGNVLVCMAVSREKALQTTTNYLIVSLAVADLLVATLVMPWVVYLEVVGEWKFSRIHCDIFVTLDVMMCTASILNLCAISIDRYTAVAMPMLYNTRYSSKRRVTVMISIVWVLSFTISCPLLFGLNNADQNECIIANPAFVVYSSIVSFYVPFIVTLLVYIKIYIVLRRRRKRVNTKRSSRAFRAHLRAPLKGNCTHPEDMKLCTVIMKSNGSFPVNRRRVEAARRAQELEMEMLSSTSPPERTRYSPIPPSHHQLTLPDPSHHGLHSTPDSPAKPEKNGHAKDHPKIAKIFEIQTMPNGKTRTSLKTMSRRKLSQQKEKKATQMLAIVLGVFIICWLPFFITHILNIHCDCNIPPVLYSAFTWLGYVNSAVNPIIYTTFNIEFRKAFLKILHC
# Procedure, shortened: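 HTRF cAMP read-out at 665 and 620 nm emission (340 nm excitation). Antagonist mode: compounds were tested against 12 nM quinpirole in DRD2-HEK293 cells, with 200 nM NKH477 raising cAMP and 0.1 mM Ro20-1724 blocking its breakdown.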
# [19] = target: Beta-2 adrenergic receptor (Homo sapiens) (UniProt P07550); assay: Adrenergic beta2 receptor (ADRB2) small molecule agonists, cell-based qHTS assay (AID 1963593);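 note: CHO cells stably overexpressing human ADRB2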
# Procedure, shortened: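 CHO cells stably over-expressing ADRB2 were plated overnight at 37C, then dosed with compounds plus a stimulation mix containing 100uM IBMX and 25uM Ro-20-1724 for 0.5hr at room temperature. cAMP was measured by HTRF competition, 1hr.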
# [20] = target: D(2) dopamine receptor (Homo sapiens) (UniProt P14416); assay: Dopamine D2 receptor (DRD2) small molecule agonists, cell-based qHTS assay (AID 1963594); note: nearly all actives have a fitted effect of over 35% in size
# Procedure, shortened: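 HEK293 cells stably expressing DRD2 were cultured 24 h at 37 C, then given Ro20-1724 (0.1 mM final) and compounds for 10 min at room temperature. NKH477 (200nM) was then added for 30 min. cAMP was read by HTRF.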
compound,measurement,setting,value
O=C(O)C(F)(F)C(F)(F)C(F)(F)C(F)(F)C(F)(F)C(F)(F)C(F)(F)C(F)(F)C(F)(F)F,Potency,[1],inactive
same,Potency,[2],inactive
same,Potency,[3],inactive
same,Potency,[4],inactive
same,Potency,[5],inactive
same,Potency,[6],inactive
same,Potency,[7],inactive
same,Potency,[8],inactive
same,Potency,[9],inactive
same,Potency,[10],inactive
same,Potency,[11],inactive
same,Potency,[12],inactive
same,Potency,[13],inactive
same,Potency,[14],inactive
[Hg+2].[I-].[I-],Potency,[1],4.33 µM (active)
same,Potency,[2],1.22 µM (active)
same,Potency,[3],43.6 µM (active)
same,Potency,[15],inactive
same,Potency,[16],inactive
same,Potency,[5],4.58 µM (active)
same,Potency,[6],12.9 µM (active)
same,Potency,[9],inactive
same,Potency,[17],49 µM (active)
same,Potency,[10],inactive
CC[N+]1(C)CCCC(OC(=O)C(O)(c2ccccc2)c2ccccc2)C1 (centres undefined),Potency,[1],inactive
same,Potency,[2],inactive
same,Potency,[3],inactive
same,Potency,[4],inactive
same,Potency,[5],inactive
same,Potency,[6],inactive
same,Potency,[7],inactive
same,Potency,[8],inactive
same,Potency,[9],inactive
same,Potency,[17],inactive
same,Potency,[11],inactive
same,Potency,[12],inactive
same,Potency,[13],inactive
same,Potency,[14],inactive
same,Potency,[18],inactive
COP(=S)(Oc1cc(Cl)c(Br)cc1Cl)c1ccccc1 (centres undefined),Potency,[1],inactive
same,Potency,[2],48.6 µM (active)
same,Potency,[3],inactive
same,Potency,[4],inactive
same,Potency,[5],inactive
same,Potency,[7],inactive
same,Potency,[9],inactive
same,Potency,[17],inactive
same,Potency,[10],inactive
same,Potency,[11],inactive
same,Potency,[13],inactive
same,Potency,[14],inactive
same,Potency,[19],inactive
same,Potency,[20],inactive
same,Potency,[18],inactive
CCN(C(C)=O)c1cccc(-c2ccnc3c(C#N)cnn23)c1,Potency,[1],inactive
same,Potency,[2],inactive
same,Potency,[3],inactive
same,Potency,[15],inactive
same,Potency,[16],inactive
same,Potency,[5],inactive
same,Potency,[6],inactive
same,Potency,[7],inactive
same,Potency,[8],inactive
same,Potency,[12],inactive
same,Potency,[14],inactive
same,Potency,[19],inactive
same,Potency,[20],inactive
C=CC(=O)OCCN(C)C,Potency,[1],inactive
same,Potency,[2],inactive
same,Potency,[3],inactive
same,Potency,[15],inactive
same,Potency,[16],inactive
same,Potency,[6],inactive
same,Potency,[7],inactive
same,Potency,[8],inactive
same,Potency,[17],inactive
same,Potency,[10],inactive
same,Potency,[12],inactive
same,Potency,[13],inactive
same,Potency,[20],inactive
CCc1cc(OC)c(C[C@H](C)N)cc1OC,Potency,[1],inactive
same,Potency,[2],inactive
same,Potency,[3],inactive
same,Potency,[15],inactive
same,Potency,[16],inactive
same,Potency,[5],inactive
same,Potency,[6],inactive
same,Potency,[7],inactive
same,Potency,[8],inactive
same,Potency,[9],inactive
same,Potency,[10],inactive
same,Potency,[11],inactive
same,Potency,[12],inactive
same,Potency,[13],inactive
same,Potency,[18],inactive
CC(C)(c1ccc(O)c(-c2ccccc2)c1)c1ccc(O)c(-c2ccccc2)c1,Potency,[1],13.7 µM (active)
same,Potency,[2],inactive
same,Potency,[3],inactive
same,Potency,[15],inactive
same,Potency,[16],inactive
same,Potency,[5],18.2 µM (active)
same,Potency,[6],20.4 µM (active)
same,Potency,[7],20.4 µM (active)
same,Potency,[9],18.8 µM (active)
same,Potency,[17],inactive
same,Potency,[10],inactive
same,Potency,[11],inactive
same,Potency,[20],inactive
O=C(NC(=O)c1c(F)cccc1F)Nc1cc(Cl)c(Oc2ncc(C(F)(F)F)cc2Cl)c(Cl)c1,Potency,[1],inactive
same,Potency,[2],inactive
same,Potency,[3],inactive
same,Potency,[15],inactive
same,Potency,[16],inactive
same,Potency,[5],inactive
same,Potency,[6],inactive
same,Potency,[7],inactive
same,Potency,[8],17.5 µM (active)
same,Potency,[9],inactive
same,Potency,[17],inactive
same,Potency,[10],inactive
same,Potency,[11],inactive
same,Potency,[14],inactive
same,Potency,[19],inactive
same,Potency,[20],inactive
same,Potency,[18],inactive
O=C(O)C(F)(F)C(F)(F)C(F)(F)C(F)(F)C(F)(F)F,Potency,[1],inactive
same,Potency,[2],inactive
same,Potency,[3],inactive
same,Potency,[15],inactive
same,Potency,[16],inactive
same,Potency,[5],inactive
same,Potency,[6],inactive
same,Potency,[7],inactive
same,Potency,[8],inactive
same,Potency,[9],inactive
same,Potency,[17],inactive
same,Potency,[10],inactive
same,Potency,[12],inactive
same,Potency,[13],inactive
same,Potency,[14],inactive
same,Potency,[19],inactive
same,Potency,[20],inactive
same,Potency,[18],inactive
CC(C1CC1)C(O)(Cn1cncn1)c1ccc(Cl)cc1 (centres undefined),Potency,[1],inactive
same,Potency,[2],inactive
same,Potency,[3],inactive
same,Potency,[4],inactive
same,Potency,[6],inactive
same,Potency,[7],inactive
same,Potency,[8],inactive
same,Potency,[9],inactive
same,Potency,[17],inactive
same,Potency,[10],inactive
same,Potency,[11],inactive
same,Potency,[12],inactive
same,Potency,[14],inactive
same,Potency,[20],inactive
same,Potency,[18],inactive
Cc1ccc2c(c1)C1CN(C)CCC1N2 (centres undefined),"activity change, negative = cytotoxicity",[1],-10.1% [at 19 µM]
same,"activity, positive = activation",[2],-3.42% [at 19 µM]
same,activity change,[3],"1.2% [at 11.8 µM, stronger effect = higher value]"
same,activation,[15],-0.508% [at 11.8 µM]
same,activation,[16],3.07% [at 13.5 µM]
same,"activity change, negative = cytotoxicity",[5],-1.76% [at 13.5 µM]
same,"activity change, negative = cytotoxicity",[6],-8.73% [at 13.5 µM]
same,"activity change, negative = cytotoxicity",[7],13.5% [at 13.5 µM]
same,activation,[8],0% [at 13.5 µM]
same,Potency,[17],0.165 µM (active)
same,activation,[11],-0.313% [at 15.8 µM]
same,activation,[12],-1.75% [at 19 µM]
same,"activity change, negative = inhibition",[13],-7.6% [at 18.9 µM]
same,"activity change, negative = inhibition",[14],-2.7% [at 19 µM]
same,activation,[20],-2.85% [at 19 µM]
same,"activity change, negative = inhibition",[18],-2.92% [at 18.9 µM]
